± gives the standard deviation.
The sequences below were run on MILI (PIWIL2) piRISC loaded with piRNA #1 (26 nt) (assay: pre-steady-state target cleavage rate (min^-1); guide: piRNA #1 5'p-UGAGGUAGUAGGUUGUAUAGUAUCCA; MIWI and MILI are mouse PIWI proteins and EfPiwi is from a freshwater sponge; tags in brackets are library labels; higher = faster piRNA-guided slicing of the target). Conditions: auxiliary factor: 500 nM mouse GTSF1.
Protocol: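 Cleave-'n-Seq: a library of target RNAs (target site embedded in constant flanks, ACAGCATTCCGCGTTAGTGATATCCG... 5' flank; DNA-blocked outside the site) at 0.1 nM was incubated with 1 nM active mouse MILI or MIWI piRISC (synthetic 5'-monophosphorylated piRNA guide) with or without 500 nM mouse GTSF1 at 33 °C for 1 min to 16 h. Uncleaved targets were sequenced and normalised to non-target controls, and the pooled three trials were fitted to a burst-and-steady-state model to give the pre-steady-state cleavage rate (min^-1; k3 is constrained to at most 1e-4). Sequence is the target site only; target names encode pairing extent (gX:gY) and contiguous / 1-mismatch / 2-mismatch / bulge geometry. Fits with R² ≤ 0 are excluded.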
GGAGACCUUUGUAUACAACCUACUACCUCA was tested, and the “pre-steady-state target cleavage rate” value was 0.0347 ± 0.0065. For GGAGACCUAUGUAUACAUCCUACUACCUCA, the “pre-steady-state target cleavage rate” value was 0.124 ± 0.012. For GGAGAGGAUACAAAACAACCUACUACCUCA, the “pre-steady-state target cleavage rate” value was 0.128 ± 0.013. With GGAGUGGAUACAAUUCAACCUACUACCUCA the “pre-steady-state target cleavage rate” value was 0.178 ± 0.0092. For GGAGACGAUUCUAUACAACCUACAACCUCA, the “pre-steady-state target cleavage rate” value was 0.164 ± 0.013. For GGAGACGAUACUAUACAAGCUACUACCUGA, the “pre-steady-state target cleavage rate” value was 0.202 ± 0.022. For GGAGACCUAACAAUACAACCUAGUACCUCA, the “pre-steady-state target cleavage rate” value was 0.00888 ± 0.0052. In the case of GGAGAGGAUACUAUACAUCCUACUUCCUCA, the “pre-steady-state target cleavage rate” value is reported as 0.0107 ± 0.0033. In the case of GGAGACCUAUCAAUACAAGCUACUACCUCA, the “pre-steady-state target cleavage rate” value is reported as 0.108 ± 0.013. GGAGACCUAUGUAAACAACCUACUACGUCA was tested, and the “pre-steady-state target cleavage rate” value was 0.00279 ± 0.0027. GGAGACGAUACUAUACUACCUACUACGUCA was tested, and the “pre-steady-state target cleavage rate” value was 0.138 ± 0.019. With GGAGACCUUACUAUACAACCUACUACCUGCA the “pre-steady-state target cleavage rate” value was 0.167 ± 0.019. In the case of GGAGACCUUACUAUACAACAUACUACCUCA, the “pre-steady-state target cleavage rate” value is reported as 0.0732 ± 0.0077. With GGAGUGGAUACUAUACAACCAACUAGCUCA the “pre-steady-state target cleavage rate” value was 0.00229 ± 0.0021. For GGAGACCUUACUAUACAACCUACUACAUCA, the “pre-steady-state target cleavage rate” value was 0.106 ± 0.013. In the case of GGAGUGGAUACUAUACAACCUACUACCUCCA, the “pre-steady-state target cleavage rate” value is reported as 0.223 ± 0.011. GGAGAGGAAACUAUACAAGCUACUACCUCA was tested, and the “pre-steady-state target cleavage rate” value was 0.179 ± 0.031. In the case of GGAGACGAUACUAUAGCAACCUACUACCUCA, the “pre-steady-state target cleavage rate” value is reported as 0.162 ± 0.013. GGAGACGAUACUUUACAACCUACUAGCUCA was tested, and the “pre-steady-state target cleavage rate” value was 0.0695 ± 0.013. GGAGACCAUACUAUACAACCUACUUCGUCA was tested, and the “pre-steady-state target cleavage rate” value was 0.112 ± 0.029. GGAGACCUAUGAUAUCAACCUACAACCUCA was tested, and the “pre-steady-state target cleavage rate” value was 0.00288 ± 0.0026. GGAGUCGAUACUAUACAACCUAGUACCUCA was tested, and the “pre-steady-state target cleavage rate” value was 0.0166 ± 0.0031. For GGAGACGAUACUAUACAACCUACUACCUA, the “pre-steady-state target cleavage rate” value was 0.151 ± 0.018. GGAGAGGAUACUAUACAACCUACAUCCUCA was tested, and the “pre-steady-state target cleavage rate” value was 0.00373 ± 0.0031. In the case of GGAGACCAUACUAAACAACCUUCUACCUCA, the “pre-steady-state target cleavage rate” value is reported as 0.00805 ± 0.0035. With GGAGACCUAACUAAACAACCUACUAGCUCA the “pre-steady-state target cleavage rate” value was 0.0613 ± 0.018. GGAGACCUUACUUUACAACCUACUACCACA was tested, and the “pre-steady-state target cleavage rate” value was 0.14 ± 0.018. GGAGAGGAUACUAUACAACCUACUACCGUCA was tested, and the “pre-steady-state target cleavage rate” value was 0.0203 ± 0.0064. GGAGACCUAUGUAUACAACCUACUACGUGA was tested, and the “pre-steady-state target cleavage rate” value was 0.0238 ± 0.0053. GGAGACCUAACUAUAUCAACCUACUACCUCA was tested, and the “pre-steady-state target cleavage rate” value was 0.00944 ± 0.004. For GGAGACGAUACUAUACAACCUACAACGUCA, the “pre-steady-state target cleavage rate” value was 0.00524 ± 0.0044. With GGAGUGGAUACUAUACAACCUUCUACCACA the “pre-steady-state target cleavage rate” value was 0.00348 ± 0.0024. In the case of GGAGUGGAUACUAUACUACCUACAACCUCA, the “pre-steady-state target cleavage rate” value is reported as 0.117 ± 0.0096. For GGAGACCUAUGAUAACAACCUACUAGCCUCA, the “pre-steady-state target cleavage rate” value was 0.00672 ± 0.0023. In the case of GGAGACCUAUGAUAUGAACGUACAACCUCA, the “pre-steady-state target cleavage rate” value is reported as < 0.0001. GGAGAGGAUACUAUACAACCUACUAGCUCA was tested, and the “pre-steady-state target cleavage rate” value was 0.0627 ± 0.012. GGAGUGGAUACUAUUCAACCUUCUACCUCA was tested, and the “pre-steady-state target cleavage rate” value was 0.00907 ± 0.0019. In the case of GGAGACCUAUGAUUACAACCUACUCACCUCA, the “pre-steady-state target cleavage rate” value is reported as 0.00473 ± 0.0023. In the case of GGAGACCUUUACUAUACAACCUACUACCUCA, the “pre-steady-state target cleavage rate” value is reported as 0.154 ± 0.012. With GGAGACCUAACUAUAACAACCUACUACCUCA the “pre-steady-state target cleavage rate” value was 0.0743 ± 0.018.

Reference: the supplement of paper PMC10338343
